The record followed here is PubChem BioAssay (NCATS).

Inconclusive results are not listed. Unmarked numbers belong to inactive results. Calls of active or inactive are those of the source. Calls follow the shape of the dose curve; as a rule, active = well fitted inhibition curve with a large enough effect; inconclusive = small, poorly fitted or top-dose-only effect; inactive = flat fitted curve, though single readings scatter. Where a SMILES comes first, the peptide text is derived from it. Bridges are numbered along the chain shown (N, C = ends). [ ]: non-standard residue; d: D form. The star is where a group is joined. X2 = CC[C@H](C)CCCCC(=O)*; Dab = NCC[C@H](N)C(=O)O
% is scaled to controls: 0 for no effect and ±100 for the full control effect; potency is read from the fitted curve at half-maximal effect.

This test concerns KB-3-1. The test is described as follows: Cytotoxic Profiling of Annotated Libraries Using Quantitative High-Throughput Screening (AID 1296008). Also: nearly all actives have a fitted effect of over 60% in size. The conditions noted are these: Five cell lines viability, CellTiter-Glo ATP luminescence, 48-72 h; max response: hits give low values. A digest of the protocol: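 Compounds were pin-transferred onto cells and incubated 48 or 72 hr at 37 degree Celsius, 95% humidity. CellTiter-Glo was added, plates sat 10 min at room temperature, then ATP-coupled luminescence was imaged as the viability read-out.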
For the compound `O=C(O)c1cccc(/C=C2/C[C@@H]3[C@@H](/C=C/[C@@H](O)C4CCCCC4)[C@H](O)C[C@@H]3O2)c1`, the max response is -0.588%.
Regarding `O=C(Cn1c(=O)sc2ccc(Cl)cc21)N1CCN(CCO)CC1`, the max response was 2.82%.
On the same count and under the same terms, the result for `O=C(OCCO)c1ccccc1O` reads -5.64%; that for `CCCC(=O)N1CCCN(c2nc(N)c3cc(OC)c(OC)cc3n2)CC1`, -12.4%; that for `C=C1CC[C@@H]2[C@](C)(CO)[C@H](O)CC[C@@]2(C)[C@@H]1CC(=O)C1=CCOC1=O`, -15.5%.
The same measure, in the same setting: the result for `C[C@H](CSC(=O)c1ccccc1)C(=O)N1C[C@@H](Sc2ccccc2)C[C@H]1C(=O)O` reads -1.05%; that for `Cc1ccc(/C(=C\CN2CCCC2)c2cccc(/C=C/C(=O)O)n2)cc1`, -13.8%.
Take `CCC(=O)Oc1ccc2c(c1)CC[C@@H]1[C@@H]2CC[C@]2(C)[C@@H](OC(=O)CC)CC[C@@H]12`: the max response is -26.3%.
On the same count and under the same terms, the result for `CCOC(=O)Cc1cccc(-c2cc(CCCCCCc3ccc(O[C@H]4O[C@H](COC(C)=O)[C@@H](OC(C)=O)[C@H](OC(C)=O)[C@@H]4OC(C)=O)c(-c4cccc(CC(=O)OCC)c4)c3)ccc2O[C@H]2O[C@H](COC(C)=O)[C@@H](OC(C)=O)[C@H](OC(C)=O)[C@@H]2OC(C)=O)c1` reads -10.9%.
Regarding `Cc1cc(Nc2ccccc2C(=O)O)ccc1Cl`, the max response is -5.19%.
Still for that read-out and setting: to `Cc1ccc(C2(O)CCN(CCCC(=O)c3ccc(F)cc3)CC2)cc1` belongs -11.9%.
Take `CCC(C)[C@H]1O[C@]2(C=C[C@@H]1C)C[C@@H]1C[C@@H](C/C=C(\C)[C@@H](O[C@H]3C[C@H](OC)[C@@H](O[C@H]4C[C@H](OC)[C@H](NC(C)=O)[C@H](C)O4)[C@H](C)O3)[C@@H](C)/C=C/C=C3\CO[C@@H]4[C@H](O)C(C)=C[C@@H](C(=O)O1)[C@]34O)O2` (stereo partly drawn): the Potency is 9.2 µM (active).
Turning to `CCOC(=O)[C@H](CCc1ccccc1)N[C@@H](C)C(=O)N1CC2(C[C@H]1C(=O)O)SCCS2`, the max response is -20.5%.
The same measure, in the same setting: the result for `CN(C)CCOc1ccccc1Cc1ccccc1` (tested in a mixture with another compound) reads 0.128%.
On the same count and under the same terms, to `NCCC(=O)[N-][C@@H](Cc1cnc[nH]1)C(=O)O.[Zn]` belongs -13.6%; to `c1ccc2c(CCC3CCNCC3)c[nH]c2c1`, -10.3%; to `CN(C(=O)CO)c1c(I)c(C(=O)NCC(O)CO)c(I)c(C(=O)NCC(O)CO)c1I` (stereo not drawn), 5.16%.
Still for that read-out and setting: the result for `CN1CC(O)c2cc(N=NC(N)=O)c(O)cc21` (stereo not drawn) reads -10.6%.
On to `COc1cc([C@@H]2c3cc4c(cc3C(O[C@@H]3O[C@@H]5COC(c6cccs6)O[C@H]5[C@H](O)[C@H]3O)C3COC(=O)[C@@H]32)OCO4)cc(OC)c1O` (stereo partly drawn), for which the Potency is 3.66 µM (active).
On to `CC[C@H](C)CCCCC(=O)N[C@@H](CCN)C(=O)N[C@H](C(=O)N[C@@H](CCN)C(=O)N[C@H]1CCNC(=O)[C@H]([C@@H](C)O)NC(=O)[C@H](CCN)NC(=O)[C@H](CCN)NC(=O)[C@H](CC(C)C)NC(=O)[C@@H](CC(C)C)NC(=O)[C@H](CCN)NC1=O)[C@@H](C)O` (X2-[Dab]T[Dab][Dab][Dab][dL]L[Dab][Dab]T; lactam 4-C), for which the max response was -11.4%.
Turning to `Nc1ncnc(Nc2ccc(Cl)cc2)n1`, the max response is -7.22%.
For `CCCCCC(O)/C=C/C=O` (stereo not drawn), the max response is -19%.
Still for that read-out and setting: the result for `CCOc1ccc(N=C(C)Nc2ccc(OCC)cc2)cc1` reads -26.1%; that for `CC[C@H]1OC(=O)[C@H](C)[C@@H](O[C@H]2C[C@@](C)(OC)[C@@H](O)[C@H](C)O2)[C@H](C)[C@@H](O[C@@H]2O[C@H](C)C[C@H](N(C)C)[C@H]2O)[C@](C)(O)C[C@@H](C)[C@@H]2N[C@@H](COCCOC)O[C@@H]([C@H]2C)[C@]1(C)O`, -15.7%; that for `O=[N+]([O-])c1ccc(Oc2ccc(N=C=S)cc2)cc1`, -16.8%.
Still for that read-out and setting: to `Cn1nnnc1SCC1=C(C(=O)O)N2C(=O)[C@@H](NC(=O)[C@H](OC=O)c3ccccc3)[C@H]2SC1` belongs -7.31%; to `C/C(=C(\CCOC(=O)c1ccccc1)SS/C(CCOC(=O)c1ccccc1)=C(/C)N(C=O)Cc1cnc(C)nc1N)N(C=O)Cc1cnc(C)nc1N`, -12.4%.
For `CC(C)C[C@@H](N)C(=O)N[C@H]1C(=O)N[C@@H](CC(N)=O)C(=O)N[C@H]2C(=O)N[C@H]3C(=O)N[C@H](C(=O)N[C@H](C(=O)O)c4cc(O)cc(O)c4-c4cc3ccc4O)[C@H](O)c3ccc(c(Cl)c3)Oc3cc2cc(c3O[C@@H]2O[C@H](CO)[C@@H](O)[C@H](O)[C@H]2O[C@H]2C[C@](C)(N)[C@H](O)[C@H](C)O2)Oc2ccc(cc2Cl)[C@H]1O`, the call was inactive.
